Measured values published in PubChem BioAssay AID1851 (National Center for Advancing Translational Sciences (NCATS), 2009).
Where “and” joins values, the source holds several entries; their conditions need not be identical. Equal values may be shown once. Hit rate of the full screen: of about 16,000 compounds, about 2,600 (16%) were called active. Another 20% or so got no clear call; they are omitted. Only a sample is shown. A number with no mark means an inactive call. Calls follow the shape of the dose curve; as a rule, active = well fitted curve in the direction sought with a large enough effect; inconclusive = small, poorly fitted or top-dose-only effect, or effect the other way; inactive = no such curve, though single readings can be large or run the other way.

Target: Cytochrome P450 2D6 (Homo sapiens) (UniProt P10635)
Sequence (P10635 whole entry, looked up): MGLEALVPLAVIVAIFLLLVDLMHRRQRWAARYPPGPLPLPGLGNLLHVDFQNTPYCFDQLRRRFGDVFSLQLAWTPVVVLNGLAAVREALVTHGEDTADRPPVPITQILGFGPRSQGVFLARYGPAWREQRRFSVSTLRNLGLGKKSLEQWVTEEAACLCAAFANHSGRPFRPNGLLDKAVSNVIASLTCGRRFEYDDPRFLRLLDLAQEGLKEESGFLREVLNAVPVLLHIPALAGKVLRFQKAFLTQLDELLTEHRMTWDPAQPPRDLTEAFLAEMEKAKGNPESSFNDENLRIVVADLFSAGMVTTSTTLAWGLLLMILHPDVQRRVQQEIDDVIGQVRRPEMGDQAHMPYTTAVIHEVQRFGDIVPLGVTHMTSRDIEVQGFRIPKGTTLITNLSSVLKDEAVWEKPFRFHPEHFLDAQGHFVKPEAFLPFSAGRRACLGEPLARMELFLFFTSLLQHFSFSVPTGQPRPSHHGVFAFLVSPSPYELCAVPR
Test: Cytochrome panel assay with activity outcomes
Conditions: recombinant CYP, pro-luciferin dealkylation, luminescence, p450-cyp2d6; series mostly up to 57.1 µM
% is scaled to controls: 0 for no effect and ±100 for the full control effect.

Structure (SMILES)	AC50	activity, negative = inhibition
CC1CCCC(n2c(=S)[nH]c3ccccc3c2=O)C1C (stereo not given)	inactive	
O=C(CSc1ccccc1C(=O)O)NCc1ccco1	inactive	
O=C(NC1(C(F)(F)F)NC(=O)N(Cc2cccnc2)C1=O)c1ccccc1 (stereo not given)	inactive	
CCCCNC(=O)NS(=O)(=O)c1ccc(C)cc1	inactive	
C1CCC(N=C(NC23CC4CC(CC(C4)C2)C3)N2CCOCC2)CC1	0.631 µM (active)	
Nc1nnc(CC(=O)N/N=C/c2cccc([N+](=O)[O-])c2)s1	inactive	
COC(=O)[C@@H]1CC[C@H](C)[C@@H](c2ccc(C)cc2)N1C(=O)c1ccc(/C=N\O[C@@H](C)c2cn([C@H](CO)Cc3ccccc3)nn2)cc1		12.4% [at 11.4 µM] and -16.1% [at 11.4 µM]
Clc1ccc(CN2CCCN(Cc3ccc(Cl)cc3)C2c2cc3ccccc3c3ccccc23)cc1	0.2 µM (active)	
O=C1Nc2ccc([N+](=O)[O-])cc2C1(O)N1CCCCCC1 (stereo not given)	inactive	
Cn1ncc([N+](=O)[O-])c1C(=O)N1CCOCC1	inactive	
C=CC[C@@H]1C=C[C@H](O/N=C(\C)CCN2CCCCc3nc(C)c(C)cc32)[C@H](CO)O1	3.98 µM (active)	
CCn1c(CCNC(=O)c2ccc(Cl)cc2Cl)n[nH]c1=S	inactive	
COc1ccc2c(c1)c(=O)oc1c(C)c(OCC(=O)N3CCc4ccccc4C3)ccc12	inactive	
CN(C)Cc1ccccc1-c1nccc(N(C)Cc2ccco2)n1	0.794 µM (active)	
COc1ccccc1-c1cc(Nc2ccn[nH]2)ncn1	inactive	
CCC(C(=O)N1CCOCC1)n1c(C(=O)OC)cc2occc21 (stereo not given)	inactive	
O=C(Oc1ccccc1)N1CCC2(CC1)CN(c1ncccn1)C2	inactive	
CCOC(=O)C1=C(O)C(Nc2nccs2)(C(F)(F)F)N=C1C (stereo not given)	inactive	
CN(C)CCn1c(=O)n(Cc2ccco2)c(=O)c2c3c(sc21)CCCCC3	1.58 µM (active)	
NC(=O)C1(N2CCCCC2)CCN(C(=O)c2cccn3c(=O)c4cc(Cl)ccc4nc23)CC1	inactive	
COc1cc(NS(C)(=O)=O)ccc1Nc1c2ccccc2nc2ccccc12	inactive	
O[C@H](CNc1ccccn1)c1ccccc1	1.58 µM (active)	

Structure (SMILES)	AC50	activity, negative = inhibition
CC#CCCCC(=O)Nc1ccc(C(=O)O)cc1	inactive	
COc1ccc(-c2nc3cnc(N4CCNCC4)nc3n(Cc3cccs3)c2=O)cc1	inactive	
COC(=O)c1[nH]c2cc(OC)ccc2c1NC(=O)c1nonc1C	inactive	
COc1ccc(OC)c(C2N(c3cc(C)on3)C(=O)C3CCCN32)c1 (stereo not given)	inactive	
COc1ccc(Cl)cc1C(=O)Nn1cnc2ccccc2c1=O	inactive	
Cc1ncsc1C(=O)N1N=C2/C(=C/c3ccccc3)CCCC2C1c1ccccc1 (stereo not given)	inactive	
CN(Cc1ccco1)c1cc(-c2ccc3c(c2)OCO3)ncn1	12.6 µM (active)	
COC(=O)[C@@H]1CC[C@H](C)[C@@H](c2ccc(C)cc2)N1C(=O)c1ccc(/C=N\OCC[C@@H]2C=C[C@H](OC(C)=O)[C@H](COC(C)=O)O2)cc1		6.79% [at 11.4 µM]
Cn1c2c(c(=O)n(C)c1=O)C(C(F)(F)F)(C(F)(F)F)N=C(c1ccc(Cl)cc1)N2	inactive	
O=C(O)[C@H](CCc1ccccc1)N1C(=O)c2ccccc2C1=O		15.2% [at 11.4 µM]
O=C(CN1CCN(S(=O)(=O)c2ccc(Cl)cc2)CC1)Nc1ccc2c(c1)OCO2	2.51 µM (active)	
C=CCn1c(-c2cccn(Cc3ccccc3)c2=O)n[nH]c1=S	inactive	
O=C(c1cc(-c2cccs2)on1)N1CCN(c2ccc(F)cc2)CC1	inactive	
O=C(O)[C@H]1CN(CCCP(=O)(O)O)CCN1	inactive	
Cc1cc(C)cc(-n2nnnc2SCC(=O)Nc2nc(-c3ccc(F)cc3)cs2)c1	inactive	
O=[N+]([O-])c1ccc(N2CCCC2)cc1N1CCCC1	inactive	
CC(C)CCNC1=NCCCCC1	12.6 µM (active)	
COCCn1c(=O)c(-c2ccccc2)nc2cnc(Nc3cccc(OC)c3)nc21	inactive	
COc1ccc(CCNC(=O)COC(=O)c2cnc(C)cn2)cc1	inactive	
CC(C)c1ccc(OCc2ccc(C(=O)N3CCN(c4ccccn4)CC3)cc2)cc1	inactive	
Cc1ccccc1Oc1ncnc2sccc12	inactive	
N#Cc1cccc(-c2cc(NCc3cccnc3)ncn2)c1	inactive	

Structure (SMILES)	AC50	activity, negative = inhibition
COc1ccc(-c2cc(=O)c3c(O)cc(O)cc3o2)cc1	12.6 µM (active)	
CCCc1nnc(SCC(=O)N2CCCCC2)n1CCCOC	inactive	
CN(C)c1ccc(-c2cc(NCc3cccnc3)ncn2)cc1	inactive	
FC(F)(F)c1cnc(N2CCC(=NOCc3ccc(Cl)cc3)CC2)c(Cl)c1	inactive	
CCn1c(C)cc(/C=C2\NC(=O)N(Cc3ccc(Cl)cc3)C2=O)c1C	inactive	
CS(=O)(=O)N1CCC[C@@]2(CCN(c3ccccn3)C2)C1	inactive	
Cn1cc(-c2nc3cnc(N4CCNCC4)nc3n(-c3ccccc3)c2=O)c2ccccc21	inactive	
N[C@H](C(=O)N[C@@H]1C(=O)N2C(C(=O)O)=C(Cl)CS[C@@H]12)c1ccccc1	inactive	
NCCCCCCCCCCNS(=O)(=O)c1cccc2c(Cl)cccc12	1.26 µM (active)	
O=C(/C=C\c1ccc2c(c1)OCO2)c1ccc(F)cc1	2 µM (active)	
NCCS	inactive	
CCc1ccccc1NC(=S)NCc1ccc2c(c1)OCO2	1.26 µM (active)	
COc1ccc2[nH]cc(CCNc3ncnc4ccc(-c5ccc6c(c5)OCO6)cc34)c2c1	2.51 µM (active)	
C[C@@]1(C(NC(=O)Cc2ccc(C(F)(F)F)cc2)c2ccc(-c3ccccc3)cc2)C[C@H]1C1CCCCC1 (stereo not given in full)	inactive	
NCCOB(c1ccccc1)c1ccccc1	inactive	
CCCc1ccc(-c2cc(C(=O)NN3CCOCC3)c3ccccc3n2)cc1	inactive	
COc1cccc(-c2ccc3ncnc(NCCc4c[nH]c5ccc(OC)cc45)c3c2)c1	2.51 µM (active)	
CC(=O)NCCNc1cc(-c2ccccc2CN(C)C)ncn1	inactive	
O=c1onc2cnc3ccccc3n12	inactive	
COc1cccc(-c2ccc3ncnc(NCc4cccs4)c3c2)c1	10 µM (active)	
Cc1c2c(nc3c(C(=O)NC4CCCC4)cnn13)CCCC2	inactive	
